Each structure is given as a SMILES string. Counter-ions that a name gives are not always drawn. ± gives the standard deviation of the averaged measurements.

The test system of this assay is Toxoplasma gondii RH (in HFF). The assay is described as follows: parasite growth relative to the screen mean (all compounds = 100%); higher = less inhibition of parasite growth. The following applies: 5 µM; 72 h; oxygen 21 %. In a few lines:
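RH β-Gal–GFP Toxoplasma at MOI 1:5 was used to infect confluent human foreskin fibroblasts in 96-well plates within 2 h of pin-transferring compounds to 5 µM final. After 72 h at 21% O2, parasite number was determined by CPRG β-Gal assay against standard curves on the same plate. Growth is relative to the screen mean and averaged over two screens, with all compounds = 100%.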
The compound `NC(=O)CNCCC(c1ccccc1)c1ccccc1` [N20C hydrochloride] came in with a parasite growth of 71.4 ± 14%.

`NCCCCCCCCCCNS(=O)(=O)c1cccc2c(Cl)cccc12` [A-7 hydrochloride] returned a parasite growth of 142 ± 17%.

Compound `Cc1cccc(Nc2cc(Cl)nc(SCC(=O)O)n2)c1C` displayed a parasite growth of 108.5 ± 0.57%.

`COc1ccc(CN2C(=O)C(=O)c3cc(OC(F)(F)F)ccc32)cc1` gave a parasite growth of 68.6 ± 14%.

`Cc1cc(C)c(S(=O)(=O)Nc2ccccc2C(F)(F)F)c(C)c1`: the parasite growth was found to be 145 ± 10%.

`CC(C)NCC(O)COc1ccc(CC(N)=O)cc1` (racemic) [(RS)-Atenolol]: the parasite growth worked out at 103 ± 7.6%.

On to `COc1ccc(-n2[nH]c3c4c(ncc3c2=O)CCCCC4)cc1`, for which the parasite growth worked out at 105 ± 28%.

For the compound `CN(CCOc1ccc(C[C@H](Nc2ccccc2C(=O)c2ccccc2)C(=O)O)cc1)c1ccccn1`, the parasite growth stood at 30 ± 17%.

Compound `CC(C)n1nnc2cc(C(=O)O)ccc21` displayed a parasite growth of 81.9 ± 22%.

For `C[N+](C)(C)CCCCCNCC12CC3CC(CC(C3)C1)C2`, the parasite growth is 120 ± 3.1%.

`OC(CCCN1CCN(c2ncc(F)cn2)CC1)c1ccc(F)cc1` (centres undefined) came in with a parasite growth of 64.6 ± 30%.

The compound `CC1C(=O)OC2C(O)C34C5CC(C(C)(C)C)C36C(OC(=O)C6O)OC4(C(=O)O5)C12O` (centres undefined) [Ginkgolide B] registered a parasite growth of 82.1 ± 27%.

The compound `C[C@@H](N)[C@H]1CC[C@H](C(=O)Nc2ccncc2)CC1` had a parasite growth of 92.3 ± 21%.

For `O=C(O)Cn1c(C(=O)Nc2nc(-c3ccccc3Cl)cs2)cc2ccccc21`, the parasite growth was found to be 133 ± 2.8%.

On to `Brc1c(NC2=NCCN2)ccc2nccnc12` [UK 14,304 tartrate], for which the parasite growth turned out to be 101 ± 27%.

The compound `CCC(C)N(C)C(=O)c1cc2ccccc2c(-c2ccccc2Cl)n1` (centres undefined) registered a parasite growth of 85.5 ± 33%.

Take `O=C(NCCCCN1CCN(c2cccc(Cl)c2Cl)CC1)c1ccc2c(c1)Cc1ccccc1-2`: the parasite growth turned out to be 92.71 ± 0.75%.

As for `O=C(O)COCCN1CCN(C(c2ccccc2)c2ccc(Cl)cc2)CC1` (centres undefined) [Cetirizine dihydrochloride], the parasite growth is 136 ± 34%.

Consider `COc1ccccc1N1CCN(CCCCNC(=O)c2ccc(-c3ccc(C(C)=O)cc3)cc2)CC1`, for which the parasite growth was found to be 156 ± 28%.

For the compound `CC12CC3CC(C)(C1)CC(N)(C3)C2` [Memantine hydrochloride], the parasite growth was determined as 123 ± 4.8%.

`CC1=Nc2ccc(Cl)cc2S(=O)(=O)N1` [Diazoxide] gave a parasite growth of 77.6 ± 16%.

Consider `CCOC(=O)[C@H](CCc1ccccc1)N[C@H]1CCc2ccccc2N(CC(=O)O)C1=O` [Benazepril hydrochloride], for which the parasite growth stood at 140 ± 36%.

For `O=C(C=Cc1ccccc1)NC(NC(=S)Nc1ccc(Cl)cc1)C(Cl)(Cl)Cl` (centres undefined), the parasite growth turned out to be 34.8 ± 9.4%.

Turning to `COc1ccc(C(=O)Nc2sc3c(c2C(N)=O)CCCC3)cc1OC`, the parasite growth is 112 ± 5.8%.

In turn, `Oc1cc(O)cc(/C=C/c2ccc(O)c(O)c2)c1` [Piceatannol] showed a parasite growth of 145 ± 42%.

As for `Cn1ccc2cc3c(cc21)CCN3C(=O)Nc1cccnc1`, the parasite growth was 121 ± 17%.

`N#CC(=C(/N)Sc1ccccc1N)/C(C#N)=C(/N)Sc1ccccc1N` displayed a parasite growth of 197 ± 14%.

Compound `CS(=O)(=O)Nc1c(O)ccc2c1CCCC2C1=NCCN1` (centres undefined) came in with a parasite growth of 101 ± 12%.

As for `O=C(O)C1(C(=O)O)CCC1.[NH2-].[NH2-].[Pt+2]` [Carboplatin], the parasite growth is 136 ± 19%.

For the compound `CCCC(=O)Nc1ncnc2c1ncn2[C@@H]1O[C@@H]2COP(=O)(O)O[C@H]2[C@H]1OC(=O)CCC` [Dibutyryl-cAMP, sodium salt], the parasite growth turned out to be 125 ± 23%.

The compound `COc1ccc(CCN(C)CCc2ccc(OC)c(OC)c2)cc1OC` [YS-035 hydrochloride] yielded a parasite growth of 136 ± 23%.

Take `O=C(O)C=C1CCCc2ccccc2C1O` (centres undefined): the parasite growth turned out to be 112 ± 16%.

`O=C(COc1cccc2c(=O)[nH]ccc12)c1ccccc1` showed a parasite growth of 92.69 ± 0.78%.

Take `CC(C)CC(NC(=O)OCC1c2ccccc2-c2ccccc21)C(=O)O` (centres undefined): the parasite growth turned out to be 59.8 ± 23%.

The compound `CN(CCc1ccc(Cl)c(Cl)c1)CC(O)COc1ccc(NS(C)(=O)=O)cc1` (centres undefined) gave a parasite growth of 58.1 ± 4.3%.

`CN1CCc2cc(Cl)c(O)cc2[C@@H](c2ccccc2)C1` showed a parasite growth of 120 ± 46%.

Consider `N[C@H]1CCN(O)C1=O`, for which the parasite growth is 94.9 ± 34%.

Compound `CC(C)NC[C@H](O)COc1ccc(CC(N)=O)cc1` [S-(-)-Atenolol] had a parasite growth of 149 ± 12%.

Compound `CC1(C)CC(=O)C(C2C3=C(CC(C)(C)CC3=O)Oc3ccccc32)C(=O)C1` (centres undefined) displayed a parasite growth of 127 ± 18%.

The record behind these values is the supplement of paper PMC4894684.
